Compound activity: PubChem BioAssay, National Center for Advancing Translational Sciences (NCATS)
Hits are enriched below; roughly 10% of the tested compounds scored in any of these assays.
GLS inh = inhibitors of human glutaminase (GLS). O94925. GLS enzymatic activity, qHTS titration. Potency, µM (titrated, usually from 45.5 µM), for the others: top-dose activity change, negative = inhibition, usual class: inhibitors. 410,000 tested, 0.21% active; also: % is scaled to controls: 0 for no effect and ±100 for the full control effect
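Enzyme dispensed in phosphate buffer (45 mM, pH 8.2, 0.02% Tween-20), compounds pinned in, then 1 mM L-glutamine solution and the glutamate oxidase–HRP–Amplex Red mix added; fluorescence read immediately and again after 30 min at room temperature.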
G9a inh = inhibitors of human histone lysine methyltransferase G9a; G9a H3K9 monomethylation, AlphaScreen, 2 h; Potency, µM (titrated, usually from 102 µM), inactives show top-dose activity, negative = inhibition, usual class: inhibitors; 350,000 tested, 8.8% active; also: % is scaled to controls: 0 for no effect and ±100 for the full control effect; nearly all actives have a fitted effect of over 75% in size
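Step 1: enzyme (final 20 nM) with compound, 15 min RT. Step 2: substrate peptide 500 nM and SAM 20 uM, 2 h RT. Step 3: anti-H3K9me1 antibody and AlphaScreen beads, 10 min, then plate read.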
JMJD2A Tudor inh = JMJD2A Tudor domain (human) inhibition; Potency, µM (titrated, usually from 114 µM), for inactives: at the top dose activity change, negative = inhibition, most hits filed as inhibitors; 390,000 tested, 4.4% active; AlphaScreen JMJD2A-Tudor / H3K4me3 peptide binding; AID 504339; also: % is scaled to controls: 0 for no effect and ±100 for the full control effect; nearly all actives have a fitted effect of over 50% in size
Target sequence (O75164 whole entry, looked up, the tested form may be a part): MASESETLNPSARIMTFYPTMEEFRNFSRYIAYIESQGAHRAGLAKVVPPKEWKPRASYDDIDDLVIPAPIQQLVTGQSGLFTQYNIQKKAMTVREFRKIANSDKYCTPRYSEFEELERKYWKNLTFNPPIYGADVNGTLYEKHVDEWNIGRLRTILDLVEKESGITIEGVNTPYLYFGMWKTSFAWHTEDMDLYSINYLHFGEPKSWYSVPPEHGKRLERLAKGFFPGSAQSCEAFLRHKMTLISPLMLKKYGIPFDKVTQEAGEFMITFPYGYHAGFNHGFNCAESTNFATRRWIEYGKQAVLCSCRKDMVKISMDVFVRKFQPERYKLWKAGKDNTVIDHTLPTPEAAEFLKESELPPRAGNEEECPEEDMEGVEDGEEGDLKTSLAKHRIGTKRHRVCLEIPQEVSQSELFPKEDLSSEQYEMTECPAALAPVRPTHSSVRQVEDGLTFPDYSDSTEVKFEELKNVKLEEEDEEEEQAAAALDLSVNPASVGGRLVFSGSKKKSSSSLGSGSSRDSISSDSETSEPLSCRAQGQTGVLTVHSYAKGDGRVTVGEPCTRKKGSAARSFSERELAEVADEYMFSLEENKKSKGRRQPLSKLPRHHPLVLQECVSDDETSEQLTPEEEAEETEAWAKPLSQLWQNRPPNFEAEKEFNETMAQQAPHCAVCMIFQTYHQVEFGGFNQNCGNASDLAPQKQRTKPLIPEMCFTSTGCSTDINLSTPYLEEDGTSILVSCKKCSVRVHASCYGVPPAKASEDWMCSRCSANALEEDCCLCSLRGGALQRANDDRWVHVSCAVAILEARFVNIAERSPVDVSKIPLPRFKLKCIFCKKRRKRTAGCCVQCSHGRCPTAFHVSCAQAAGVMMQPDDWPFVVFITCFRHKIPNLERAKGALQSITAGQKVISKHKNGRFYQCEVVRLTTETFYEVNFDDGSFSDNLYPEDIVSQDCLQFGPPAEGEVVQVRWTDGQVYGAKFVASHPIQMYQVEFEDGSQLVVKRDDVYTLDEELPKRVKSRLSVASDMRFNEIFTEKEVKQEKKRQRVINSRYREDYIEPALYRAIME
HP1b chromo inh = blocks HP1-beta chromodomain binding to methylated histone tails; P83916; AlphaScreen HP1-beta / biotin-H3K9me3 peptide binding; Potency, µM (doses to about 114 µM), for the others: top-dose activity change, negative = inhibition, most hits filed as inhibitors; 390,000 tested, 0.56% active; also: nearly all actives have a fitted effect of over 70% in size
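AlphaScreen: HP1-beta (50 nM) preformed 30 min with biotin-H3(1-18)K9me3 peptide (50 nM) in PBS pH 7.4, 0.01% Tween-20. Compound added for 30 min at RT, then streptavidin donor/nickel chelate acceptor beads (10 ug/mL) for 30 min.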
BAZ2B block = inhibitors of human BAZ2B bromodomain; AlphaScreen BAZ2B-H3K14Ac peptide displacement; Potency, µM (series often up to 114 µM), inactives show top-dose activity change, negative = inhibition, actives largely listed as inhibitors; 360,000 tested, 4.4% active; Q9UIF8; also: % is scaled to controls: 0 for no effect and ±100 for the full control effect; nearly all actives have a fitted effect of over 60% in size
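AlphaScreen displacement: compounds (up to 110uM) incubated 30 min at room temperature with a preformed 50 nM BAZ2B/50 nM biotinylated H3K14Ac peptide complex in PBS pH 7.4 with Tween-20. Donor and acceptor beads at 10 ug/mL final added, 20 min light-protected before reading.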
Numbers without * were called inactive; ? = inconclusive; . = no result shown; ! = not active in a repeat; [ ] = dose if it differs, or a comment. Calls follow the shape of the dose curve; as a rule, active = well fitted curve in the direction sought with a large enough effect; inconclusive = small, poorly fitted or top-dose-only effect, or another doubt; inactive = no such curve, though single readings can be large; an effect the other way counts as inactive or inconclusive. Potency is read from the fitted curve at half-maximal effect.

SMILES | GLS inh | G9a inh | JMJD2A Tudor inh | HP1b chromo inh | BAZ2B block
CCCn1c(S(=O)(=O)O)nc2ccccc21 | 21.5% | 50.1µM* | -14.7% | 18.0% | -14.5%
Cc1ccc2cc(CN(CCO)Cc3nnnn3Cc3ccc(F)cc3)c(=O)[nH]c2c1 | 7.7% | 31.6µM* | -17.7% | 13.5% | 25.0%
COCCCNCCOc1ccc(C)cc1[N+](=O)[O-] | -0.3% | 14.1µM* | 1µM* | ? | ?
CCOC(=O)c1[nH]c(C)c(C(=O)N2CCN(c3ccccc3)CC2)c1C | 21.9% | 13.7%[2.33 µM] | -30.1% | -8.1% | ?
CCOc1ccccc1-n1c(N)c(C(N)=O)sc1=S | 6.8% | 35.5µM* | -19.3% | -33.7% | -37.4%
CC1=NN(c2ccccc2)C(=O)C1N=Nc1ccc(N)cc1 (stereo not given) | -13.9% | ? | ? | ? | 12.6µM*
O=C(NCCCN1CCCC1)c1ccc(Cn2c(=S)[nH]c3ccc(Br)cc3c2=O)cc1 | . | 22.4µM* | . | . | -26.2%
Cc1cccc(NS(=O)(=O)c2nnc(NC(=O)C3CCCCC3)s2)c1 | 0.0% | 8.91µM*! | -14.8% | 34.1% | 6.31µM*!
CC(=O)c1cccc(NC(=O)CCCN2C(=O)COc3ccc(C)cc32)c1 | 4.7% | -29.8%[59 µM] | -18.8% | 20.7% | -12.9%
O=C(O)c1ccc(S(=O)(=O)c2ccc3c(c2)C(=O)N(NC(=O)c2ccncc2)C3=O)cc1 | 11.2% | 50.1µM* | -14.1% | -9.3% | -22.6%
c1ccc2c(c1)Nc1ccncc1S2 | 10µM* | . | -17.7% | 27.3% | -26.4%
c1ccc(NCc2nc3ccccc3n2CCOc2ccccc2)cc1 | 9.9% | ? | -32.4% | -5.6% | ?
COc1cc(/C=C/C(=O)Nc2nnc(CC(C)(C)C)s2)cc(OC)c1OC | 10.0% | 2.24µM* | ? | ? | -11.5%
Cc1cc(C)c(C(=O)CSc2nnc(C)c(=O)[nH]2)cc1C | 9.1% | 39.8µM* | -5.1% | 31.2% | -13.5%
COc1cc(/C=C2/NC(=O)N(Cc3ccccc3F)C2=O)cc(OC)c1OC | -5.6% | -13.0%[59 µM] | -19.3% | 30.1% | -17.9%
O=C(CS(=O)(=O)Cc1ccccc1)Nc1nc2c(s1)CCCC2 | 0.5% | -32.0%[12.7 µM] | -13.0%[11.4 µM] | 33.1% | -29.2%
O=C(/N=C1/c2ccccc2CN1c1ccccc1)Nc1ccccc1 | -12.4% | 11.5%[59 µM] | -12.8% | 33.6% | -12.2%
CCCc1nnc(NS(=O)(=O)c2ccc(OC)cc2)s1 | 6.2% | 44.7µM* | -8.6% | 14.8% | -21.6%
Cc1cc(C)cc(N2C(=O)CC(Cn3nc(C)cc3C)C2=O)c1 (stereo not given) | -2.8% | 47.0%[59 µM] | 4.1% | 18.7% | -1.9%
COc1ccc(OC)c(C(=O)NC(CC(N)=O)c2ccc(NCCN3CCCC3)c([N+](=O)[O-])c2)c1 (stereo not given) | 8.4% | . | ? | 12.4% | -7.6%
O=C(O)C1C2C=CC(C2)C1C(=O)Nc1ccc2c(c1)OCCO2 (stereo not given) | 1.9% | -2.4% | -10.7%[57.1 µM] | 56.2% | 8.2%
CC(=O)NS(=O)(=O)c1ccc(NC(=O)c2ccccc2F)cc1 | 1.5% | -11.7%[12.7 µM] | 3.9% | 28.2% | -4.4%
COc1ccc(S(=O)(=O)C(C#N)c2nc3ccccc3nc2N2CCC(C)CC2)cc1 (stereo not given) | . | 3.16µM* | . | . | 44.7µM*
Cc1ccc(O)c(C=Nc2cc(C)ccc2O)c1 | ? | -17.4%[59 µM] | -24.1% | 14.6% | -7.7%
CCCCCCCC(=O)NNC(=O)c1ccc([N+](=O)[O-])cc1 | 9.1% | 45.5%[0.501 µM] | -15.3% | 5.9% | -27.8%[57.1 µM]
SMILES | GLS inh | G9a inh | JMJD2A Tudor inh | HP1b chromo inh | BAZ2B block
CCc1ccc(CN(Cc2ccco2)C(=O)c2ccc(C)cc2)cc1 | -3.5% | 52.6%[59 µM] | 36.8% | 86.0% | 54.1%
COC(=O)C(CC(=O)c1ccc(C)cc1)n1nc(C)cc1C (stereo not given) | -20.2% | 79.4µM* | 1.3% | 45.6% | -28.3%
CCOC(=O)C1(C(F)(F)F)N=C(c2cccnc2)OC(N2CCCCC2)=N1 (stereo not given) | 0.0% | 12.3% | -3.5% | 42.1% | 2.2%
Cc1nc(SCn2nnc3ccccc3c2=O)nc(C)c1C | 12.6% | -2.6%[59 µM] | -2.3% | 50.8% | 18.2%
COc1ccc(CCN(Cc2cc3cc(C)ccc3[nH]c2=O)C(C)=O)cc1OC | -6.9% | . | -2.6% | 50.3% | -0.9%
Cc1ccc(OCc2nnc(SCC(=O)Nc3ncc(C)s3)o2)cc1 | -12.6% | -2.7% | -13.9% | 36.9% | -1.1%
CC(C)Nc1nc(NC(C)C)nc(OCCOC(=O)Nc2ccccc2)n1 | 1.1% | 32.2%[12.7 µM] | -35.1% | 10.9% | 0.0%
COC(=O)c1csc(C2OC(CO)C(O)C2O)n1 (stereo not given) | -1.9% | . | . | . | .
COc1ccc(C(=O)N(c2ccccc2)c2nccc3ccccc23)cc1OC | -2.5% | . | -20.5% | 14.1% | .
O=C(N/N=C/c1cn(Cc2ccccc2)c2ccccc12)c1ccncc1 | 4.7% | ? | -27.1% | 7.8% | -14.5%
CCC(=O)Nc1ccc(N2CCN(S(C)(=O)=O)CC2)cc1 | 8.5% | -18.9%[59 µM] | -5.4% | 28.4% | 11.3%
O=C1c2ccccc2C(=O)N1c1cccc(-c2csc(Nc3ccc4c(c3)OCO4)n2)c1 | . | 8.91µM* | . | . | ?
CSc1ccc2c(c1)N(CCC1CCCCN1C)c1ccccc1S2 (stereo not given) | -0.5% | 17.8µM*! | 50.1µM* | ? | 31.6µM*
Cc1ccc(C(=O)CC(C(=O)O)n2cncn2)cc1 (stereo not given) | 5.5% | . | -18.4% | 22.8% | 0.0%
COc1ccc(CNCc2ccc(C(F)(F)F)cc2)cc1OC | -11.1% | 79.4µM* | 89.1µM* | -6.0% | -16.9%
COc1ccc(NC(=O)CN(C)C(=O)Cc2ccc3c(c2)CCC3)cc1 | -1.3% | 50.1µM* | -20.7% | 3.9% | -32.8%
CN1C(=O)C2(SCC(=O)N2c2cccc(C(F)(F)F)c2)c2ccccc21 (stereo not given) | 0.4% | 25.9%[59 µM] | -2.8% | 72.7% | -2.0%
Fc1ccc(CNC(=S)Nc2cccc(C(F)(F)F)c2)cc1 | 6.4% | 107.9%[59 µM] | 11.2% | 45.0% | 44.5%
Cc1c(C(=O)OC2CCCCCC2)[nH]c2c1C(=O)CC(c1ccc(N(C)C)cc1)C2 (stereo not given) | -3.4% | 5.1%[59 µM] | ? | -12.4% | ?
COc1cc(NC(=O)CSc2nncn2C)c(C)cc1[N+](=O)[O-] | 1.2% | 8.7% | -9.7% | 25.7% | -4.1%
COC(=O)c1ccnc(SCC(=O)c2ccccc2)c1 | -4.6% | 12.5%[59 µM] | 16.7% | 79.0% | 10.0%
